Each structure is given as a SMILES string. About 22,000 (6.9%) of roughly 320,000 compounds were called active. A call without a number means that no potency is given here. Inconclusive results (about 27%) are left out. This is one part of a sample in which actives are shown more often than they occur. Calls come from the whole dose curve; as a rule, active = well fitted inhibition curve with a large enough effect; inconclusive = small, poorly fitted or top-dose-only effect, or another doubt; inactive = no such curve, though single readings can be large or run the other way.
Potency is the fitted concentration of half-maximal effect.

This test in a line: Primary qHTS for delayed death inhibitors of the malarial parasite plastid, 96 hour incubation. The following applies: P. falciparum luciferase reporter growth; series mostly up to 28.7 µM. The procedure, abridged: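 Delayed-death screen, second-generation endpoint: infected erythrocytes, 2% hematocrit, 0.05% parasitemia final; 96 hours at 37 C, 5% CO2; luciferase detection reagent; luminescence decrease equals reduced growth.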
As to `CCCCOP(=O)(c1ccc(N(C)C)cc1)C(O)c1cc(OC)ccc1OC` (stereo not given), the Potency entry is “inactive”.

Take `COc1ccc(-c2cc3ncccc3cn2)cc1`: the Potency result was “inactive”.

Turning to `Cc1nn(CC(=O)NC2CCCCC2)c(=O)c2cccn12`, the Potency result is “inactive”.

As for `O=C(c1ccco1)N1CCN=C1SCc1cccc(Cl)c1`, the Potency was 10.4 µM (active).

Turning to `O=C(C1CCC1)N1CCN(c2ccccc2)CC1`, the Potency entry is “inactive”.

In the case of `CCOC(=O)c1c(NC(=O)CCl)sc(C(=O)N(CC)CC)c1C`, the Potency is 9.28 µM (active).

Turning to `NC(=O)c1ccc(-c2csnn2)cc1`, the Potency result is “inactive”.

On to `Cn1ncc2c(N3CCCCC3)nc(NCCCO)nc21`, for which the Potency result was “inactive”.

Consider `COc1cc(Cl)c(C)cc1NC(=O)CN1CCCCCC1`, for which the Potency entry is “inactive”.

With `C[C@H](OC(=O)n1ccnc1)[C@@H]1O[C@@]2(C)CCC[C@@H]1O2`, the Potency entry was “inactive”.

As for `CSc1ccccc1OCc1cc(C(=O)N2C[C@H]3CC[C@H]2C3)no1`, the Potency result was “inactive”.

Turning to `COc1ccc(CN2CCCC(N3CCc4ccccc4C3)C2)c(O)c1` (stereo not given), the Potency was 8.28 µM (active).

Turning to `COc1ccc(-n2nc3c(N4CCC(C(=O)NCc5ccccc5)CC4)nnc(C)c3c2C)cc1`, the Potency was 13.1 µM (active).

For `COc1ccc(NS(=O)(=O)c2ccc(NC(=O)c3ccc(N(C)S(C)(=O)=O)cc3)cc2)cc1`, the Potency result was “inactive”.

For the compound `CCN(c1ccccc1)S(=O)(=O)c1cc2c(cc1C)n(C)c(=O)c(=O)n2C`, the Potency entry is “inactive”.

Turning to `Cc1cc(NC(=O)CSC2=NS(=O)(=O)c3cc(Cl)ccc3N2)no1`, the Potency entry is “inactive”.

Regarding `COc1ccc(OCCC(=O)c2ccc(OC)cc2)cc1`, the Potency entry is “inactive”.

On to `CN=C1S/C(=C\c2ccc(Sc3ccc(Cl)cc3)o2)C(=O)N1C`, for which the Potency result is “inactive”.

`CCCc1nc2c(c(=O)c3ccccc3n2C)c(=O)n1-c1cc(C)cc(C)c1`: the Potency was 5.86 µM (active).

Take `Cc1ccc2c(c1)C1CN(C)CCC1N2C(=O)c1ccccc1NS(=O)(=O)c1ccc(F)cc1C` (stereo not given): the Potency was 9.28 µM (active).

Consider `CC(=O)c1c(C)n(-c2ccc(C)cc2)c2ccc(O)cc12`, for which the Potency was 7.38 µM (active).

For `Nc1nnn(CC(=O)N/N=C/c2ccc(O)cc2)n1`, the Potency result is “inactive”.

Turning to `CCOCCCNC(=S)N1CCC(NC(=O)C2CCCCC2)CC1`, the Potency result is “inactive”.

As to `CC(=O)Nc1ccc(NC(=O)CSc2nnc(C3CC3)n2-c2ccccc2)cc1`, the Potency entry was “inactive”.

`CNC(=O)CSc1nnnn1-c1ccc(C)cc1C`: the Potency entry was “inactive”.

Consider `CC(C)(C)c1cc[n+](-c2[nH]c(=O)sc2/C=N/N=C(\[O-])c2ccccc2)cc1`, for which the Potency entry is “inactive”.

For the compound `CC(=O)c1c(C)n(-c2ccc(N(C)C)cc2)c2ccc(OCC(N)=O)cc12`, the Potency was 9.28 µM (active).

As to `O=C(NNC(=O)c1cccc(S(=O)(=O)Nc2ccc(Cl)cc2)c1)c1ccc(=O)[nH]c1`, the Potency result is “inactive”.

On to `CC1(C(=O)OCC(=O)Nc2ncc(Cl)cc2Cl)CC1(Cl)Cl` (stereo not given), for which the Potency entry was “inactive”.

Consider `COc1cc(C(=S)NCc2ccccc2)cc(Br)c1O`, for which the Potency entry was “inactive”.

Consider `COc1ccc(C(=O)NCCNc2ccc([N+](=O)[O-])cn2)cc1`, for which the Potency entry is “inactive”.

For the compound `CC(C)(C)C(=O)NC1CC2CCCC(C1)N2C(=O)Nc1ccccc1F` (stereo not given), the Potency entry was “inactive”.

As to `Cc1cc(S(=O)(=O)NC2CCCC2)ccc1-n1cnnn1`, the Potency result is “inactive”.

Turning to `Cc1csc(NC(=O)CSc2ccc(-c3ccc(F)cc3)nn2)n1`, the activity change, negative = inhibition is -36.6% [at 1.15 µM] (inactive).

As to `Cn1c2ccccc2c2c(C(=O)N3CCN(c4ccc(F)cc4)CC3)cn(C3CCCC3)c(=O)c21`, the Potency result was “inactive”.

In the case of `C=CCCN(Cc1ccccc1)S(=O)(=O)c1ccccc1Br`, the Potency result was “inactive”.

`CCn1nnnc1SCC(=O)Nc1ccc(N(C)C)cc1`: the Potency result was “inactive”.

With `CCN(CC)C(=O)Oc1ccc(Br)cc1C(=O)Nc1ccc(F)c(Cl)c1`, the Potency was 11.7 µM (active).

Take `O=C(CN1C(=O)COc2ccc(Cl)cc21)Nc1ccc(N2CCOCC2)cc1`: the Potency result is “inactive”.

As to `C=CCn1c(COc2ccccc2C)nnc1SCC(=O)O`, the Potency result is “inactive”.

With `CC(C)CC(=O)N1CCN(Cc2cccc(Cl)c2)CC1`, the Potency entry is “inactive”.

In the case of `COc1ccc(S(=O)(=O)n2cnc3ccccc32)c(C)c1`, the Potency result is “inactive”.

For the compound `COc1cc(C(=O)NCc2cc3cc(Cl)ccc3n2C)cc(OC)c1OC`, the Potency entry was “inactive”.

Regarding `COc1ccc(NC(=O)CCC(=O)Nc2nnc(C3CCCCC3)s2)cc1`, the Potency result was “inactive”.

With `COc1ccc(C(=O)O)cc1S(=O)(=O)NCc1cccnc1`, the Potency entry was “inactive”.

As to `CCn1c(SCC(=O)NC2CCCC2)nnc1-c1ccoc1C`, the Potency entry is “inactive”.

For the compound `CC(NC(=O)COc1cccnc1[N+](=O)[O-])c1ccc(Cl)cc1Cl` (stereo not given), the Potency result was “inactive”.

Regarding `Cc1nn(C(C)(C)C)c(OC(=O)CC(C)C)c1S(=O)(=O)c1ccccc1`, the Potency is 9.28 µM (active).

As to `O=S(=O)(c1cccc(-c2nnc(SC(F)F)n2-c2ccccc2)c1)N1CCCCC1`, the Potency is 7.38 µM (active).

Take `Cn1c2ccccc2c2cc(/C=C(\NC(=O)c3ccccc3)C(=O)NCC(=O)O)ccc21`: the Potency entry is “inactive”.

Turning to `O=C(NC1CCN(C(=S)Nc2ccc(Cl)cc2)CC1)C1CCCCC1`, the Potency result is “inactive”.

`CCC(=O)c1ccc(OC(=O)/C=C/c2cc(OC)c(OC)c(OC)c2)cc1`: the Potency result is “inactive”.

Regarding `COCCCn1c(SCC(=O)NC2CCCC2)nnc1-c1ccccc1`, the Potency result is “inactive”.

Turning to `CC(C)CN(C(=O)c1ccc2c(c1)OCO2)C1CCS(=O)(=O)C1` (stereo not given), the Potency entry is “inactive”.

`CCCCn1nc(C(=O)Nc2cccc(C(=O)NC3CC3)c2)c2ccccc2c1=O`: the Potency was 11.7 µM (active).

On to `COc1ccc(S(=O)(=O)N2CCCC(C(=O)NCCCn3ccnc3)C2)cc1OC` (stereo not given), for which the Potency result is “inactive”.

Take `Cc1ccc2c(cnn2C(=O)CCC(=O)NC2CCCC2)c1`: the Potency entry is “inactive”.

As for `CCC(C)NC(=O)c1c(N)n(/N=C/c2cccs2)c2nc3ccccc3nc12` (stereo not given), the Potency was 10.4 µM (active).

Turning to `CCOC(=O)C1=NNC2(c3ccc(Cl)cc3)C(=O)N(c3cc(C)cc(C)c3)C(=O)C12` (stereo not given), the Potency result is “inactive”.

With `O=C1CSC(=S)N1c1ccc(Cl)c(Cl)c1`, the Potency entry is “inactive”.

`Cc1ccc(C(O)P(=O)(OC(C)C)c2ccc(N(C)C)cc2)cc1` (stereo not given): the Potency entry is “inactive”.

In the case of `Cc1nc(Cl)c2oc3ccccc3c2n1`, the Potency result is “inactive”.

For `COc1cc(C(=O)NN(CCC#N)C2=NS(=O)(=O)c3ccccc32)cc(OC)c1OC`, the Potency result is “inactive”.

Consider `CCCOP(=O)(c1ccc(N(C)C)cc1)C(O)c1cc(OC)c(OC)c(OC)c1` (stereo not given), for which the Potency was 10.4 µM (active).

Regarding `C[C@@H](Nc1nc(-c2ccccc2)nc2c1oc1ccccc12)C(=O)O`, the Potency result is “inactive”.

For `O=S(=O)(NC1CC1)c1ccc(F)c(F)c1`, the Potency entry was “inactive”.

For `Cn1c(CCC(=O)Nc2ccccc2F)nnc1SCC(=O)Nc1ccccc1Cl`, the Potency entry was “inactive”.

For `COc1ccccc1C(=O)OCC(=O)NCCNC(=O)COC(=O)c1ccccc1OC`, the Potency result was “inactive”.

As to `Nn1c(Cc2cccc3ccccc23)nnc1SCC(=O)N1CC(=O)Nc2ccccc21`, the Potency entry is “inactive”.

Consider `CCn1c(SCC(=O)c2ccc3ccccc3c2)nnc1-c1cccs1`, for which the Potency entry was “inactive”.

For `CS(=O)(=O)C1=NN2C(=N)/C(=C\c3ccc(OCCOc4ccccc4)cc3)C(=O)N=C2S1`, the Potency entry was “inactive”.

In the case of `CCCCN(C(=O)C1CCC1)c1c(N)n(Cc2ccccc2)c(=O)[nH]c1=O`, the Potency result is “inactive”.

Turning to `O=c1[nH]c(CSc2ccccc2)nc2c1oc1ccccc12`, the Potency is 5.22 µM (active).

Take `Cc1ccc(S(=O)(=O)NCCCn2ccnc2)cc1C(=O)NC(C)C`: the Potency entry was “inactive”.

As to `O=C(COc1ccccc1)Nc1ccc(C(=O)N2CCCC2)cc1`, the Potency result was “inactive”.

For the compound `O=C(CSc1n[nH]c(-c2cccnc2)n1)Nc1ccc(Cl)cc1`, the Potency result is “inactive”.

As to `CCn1c(Cc2ccc(OC)cc2)nnc1SCC(=O)Nc1ccc(N2CCOCC2)cc1`, the Potency entry was “inactive”.

Regarding `O=C(OCC(=O)N1CCN(C(=O)c2ccco2)CC1)c1cccc(O)c1`, the Potency entry is “inactive”.

Consider `CCOc1ccc(S(=O)(=O)N2CCC(c3ccccc3)CC2)cc1C(=O)O`, for which the Potency entry is “inactive”.

With `CCCCSc1nc2ccccc2[nH]1`, the Potency entry was “inactive”.

Regarding `Cn1c2ccccc2c(=O)c2c(O)cccc21`, the Potency result was “inactive”.

On to `COc1ccc(S(=O)(=O)n2nc(C)c(S(=O)(=O)N3CCOCC3)c2C)cc1`, for which the Potency result was “inactive”.

With `O=C(NCc1ccccc1Cl)NC(=O)c1csc([N+](=O)[O-])c1`, the Potency entry is “inactive”.

Consider `CCCc1ccc(OCC(O)CN2CCN(CCO)CC2)cc1` (stereo not given), for which the Potency is 10.4 µM (active).

In the case of `Cc1ccc(-c2csc(NC(=O)C3=COCCO3)n2)cc1C`, the Potency was 6.57 µM (active).

`COc1ccccc1OCCC(=O)OCC(=O)NCc1ccccc1`: the Potency result is “inactive”.

Take `Cn1cccc1C(=O)N1CCc2ccccc2C1`: the Potency entry is “inactive”.

`CCN(CC)c1ccc(NC(=O)c2ccc(=O)[nH]c2)cc1S(=O)(=O)Nc1ccc(OC)cc1`: the Potency is 9.28 µM (active).

Consider `CCCCNC(=O)CCn1c(=O)c2ccccc2n(Cc2cc(C)ccc2C)c1=O`, for which the Potency entry is “inactive”.

`COc1cc2c(cc1OC)C(c1cccc([N+](=O)[O-])c1)=NCC2`: the Potency result was “inactive”.

Regarding `O=C(CN1C(=O)COc2ccccc21)NCCN1CCc2ccccc2C1`, the Potency entry is “inactive”.

As for `CCCc1c(C(=O)N/N=C(\C)CCc2ccc(OC)cc2)nnn1-c1nonc1N`, the Potency result is “inactive”.

As to `CCN1CCN(C(=O)N(Cc2ccc(Cl)cc2)S(=O)(=O)c2ccc(C)cc2)CC1`, the Potency entry is “inactive”.

`O=C(NC1CC2CCCC(C1)N2C(=O)N1CCCCC1)C1CCCCC1` (stereo not given): the Potency is 14.7 µM (active).

In the case of `Clc1ccc(C2=CSC3=Nc4cccc5cccc(c45)N23)cc1`, the Potency was 3.7 µM (active).

Regarding `O=S(=O)(c1cccc(-c2nnc3n2CCCCC3)c1)N1CCOCC1`, the Potency result was “inactive”.

`O=S(=O)(c1cccc(-c2cn3ccccc3n2)c1)N1CCCC1`: the Potency result was “inactive”.

As for `Cc1noc(C)c1C(=O)OCC(=O)N1CCN(S(=O)(=O)c2ccc3ccccc3c2)CC1`, the Potency result is “inactive”.

For `CCN(CC)S(=O)(=O)c1ccc(N2CC(C(=O)NCc3cccnc3)CC2=O)cc1` (stereo not given), the Potency result was “inactive”.

As for `CCOc1ccc(NC(=O)CN(C)C(=O)c2c(C)noc2C)cc1OCC`, the Potency entry is “inactive”.

Take `CCOC(=O)C1(S(=O)(=O)c2ccc(Cl)cc2)CCN(Cc2ccccc2)CC1`: the Potency is 2.94 µM (active).

With `[2H]C(CCOS(N)(=O)=O)c1ccccc1` (stereo not given), the Potency entry was “inactive”.

For `COc1cc(NC(=O)CCS(=O)(=O)c2ccc3c(c2)oc(=O)n3C)cc(OC)c1`, the Potency was 1.47 µM (active).

Regarding `CCN(CC)S(=O)(=O)c1ccc(NC(=O)c2cnc(C)cn2)cc1`, the Potency result was “inactive”.

`Cc1nc(SCC(=O)N2CCc3ccccc3C2)c2c(C)c(C)sc2n1`: the Potency entry was “inactive”.

Values taken from PubChem BioAssay AID504834 (National Center for Advancing Translational Sciences (NCATS), 2011).
